Sampled rows, rich in hits. Any-hit rate of the full collection: about 1.4%.
TrxR1 inh: rat TrxR1 inhibition; O89049; recombinant rTrxR1, NADPH fluorescence consumption, selenite substrate; Potency, µM (highest dose often 114 µM), for inactives: at the highest dose activity change, negative = inhibition, most hits filed as inhibitors; 1% of 390,000 active; AID 588453; also: potency is read from the fitted curve at half-maximal effect; nearly all actives have a fitted effect of over 65% in size
Target sequence (O89049 whole entry, looked up): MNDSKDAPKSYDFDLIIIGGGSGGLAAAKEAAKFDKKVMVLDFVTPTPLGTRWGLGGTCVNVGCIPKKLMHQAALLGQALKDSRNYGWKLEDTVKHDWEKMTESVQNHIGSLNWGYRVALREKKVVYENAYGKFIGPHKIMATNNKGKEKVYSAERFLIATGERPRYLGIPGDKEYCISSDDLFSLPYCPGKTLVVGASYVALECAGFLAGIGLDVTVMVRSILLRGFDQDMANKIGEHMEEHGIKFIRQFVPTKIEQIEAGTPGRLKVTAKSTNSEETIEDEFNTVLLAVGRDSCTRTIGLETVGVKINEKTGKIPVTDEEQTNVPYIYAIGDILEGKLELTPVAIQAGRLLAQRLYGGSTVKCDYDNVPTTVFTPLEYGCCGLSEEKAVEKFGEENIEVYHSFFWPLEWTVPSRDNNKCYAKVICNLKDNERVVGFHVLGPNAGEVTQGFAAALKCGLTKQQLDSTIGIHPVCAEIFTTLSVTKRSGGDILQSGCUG
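Rat TrxR1 (90 nM in the dispensed reagent) was pre-reduced with 400 uM NADPH for 5 min at room temperature, then incubated with compound for 15 min. After 400 uM selenite was added, NADPH fluorescence (Ex 340/Em 450 nm) was followed for 8 min.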
mIDH1 inhibitor: blocks human mutant IDH1 R132H enzyme; O75874; IDH1-R132H enzyme, NADPH consumption, diaphorase/resazurin fluorescence; Potency, µM (doses to about 76.6 µM), inactives show at the highest dose activity change, negative = inhibition, most hits filed as inhibitors; 0.093% of 390,000 active; AID 602179; also: potency is read from the fitted curve at half-maximal effect; nearly all actives have a fitted effect of over 65% in size
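IDH1-R132H (0.5 ug/mL) preincubated 30 min with compound, then NADPH (0.016 mM) and alpha-KG (2 mM) added; 80 min at RT, pH 7.5. Remaining NADPH coupled via diaphorase/resazurin to fluorescence (540/590 nm); concentration-response curves normalized to no-enzyme control.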
LDHA block: inhibitors of human lactate dehydrogenase A; activity change, % (values are at about 110 or 230 µM); AID 1347041; 0.15% of 480,000 active; P00338; purified LDHA, NADH/diaphorase-resazurin fluorescence; active compounds read low; in the data active = activity change below about -30%; inconclusive = mostly about -25% to -30%;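 also: plate controls were DMSO wells for no effect and wells without enzyme for full effect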
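Remaining NADH was detected by diaphorase (0.133 mg/mL) converting 37 µM resazurin to fluorescent resorufin, read at 0 and 20 minutes. The preceding 5-minute room-temperature reaction used 2 nM LDHA, 0.2 mM sodium pyruvate and 0.06 mM NADH at pH 7.4.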
GLS inhibitor: glutaminase GLS (human) inhibition; O94925; GLS enzymatic activity, qHTS titration; Potency, µM (highest dose often 45.5 µM), inactives show at the top dose activity change, negative = inhibition, hits mostly inhibitors; 0.21% of 410,000 active; also: potency is read from the fitted curve at half-maximal effect
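Coupled fluorescence readout: glutamate oxidase/HRP/Amplex Red detect glutamate formed by hKGA from L-glutamine (1 mM solution added). Buffer 45 mM KH2PO4 pH 8.2, 0.02% Tween-20; reads at t0 and 30 min RT.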
PKM2 act: activators of human pyruvate kinase M2 | purified PKM2, Kinase-Glo ATP luminescence, activation; response scale: 0% is enzyme alone, no compound | 0.34% of 260,000 active | Potency, µM (top dose mostly 57.5 µM), for inactives: at the top dose activation, hits mostly activators | P14618; also: potency is read from the fitted curve at half-maximal effect; nearly all actives have a fitted effect of over 55% in size
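Purified hPK-M2 (>95% pure) converted ADP (0.1 mM final) to ATP with 0.5 mM PEP in 50 mM imidazole pH7.2, KCl, MgCl2, Tween 20, BSA; 1 h at room temperature. ATP detected by Kinase-Glo luminescence.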
TrxR1 substrate: rat thioredoxin reductase 1 substrate activity; O89049; purified TrxR1 substrate turnover, NADPH consumption readout; Potency, µM (doses to about 114 µM), for inactives: at the highest dose activity change, negative = substrate turnover; 0.01% of 390,000 active; AID 588456; also: potency is read from the fitted curve at half-maximal effect; nearly all actives have a fitted effect of over 50% in size
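Rat TrxR1, dispensed at 90 nM, was prereduced with 400 uM NADPH (final) for 5 min at ~22 deg C, then incubated with compound 15 min before 400 uM selenite. A first-read NADPH fluorescence drop versus no-compound background flagged substrates.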
* hit, by the source's call; ? = inconclusive; . = not tested or not shown; [ ] = remark or other dose. Unless noted, calls follow the shape of the dose curve; as a rule, active = well fitted curve in the direction sought with a large enough effect; inconclusive = small, poorly fitted or top-dose-only effect, or another doubt; inactive = no such curve, though single readings can be large; an effect the other way counts as inactive or inconclusive. Unless noted, % is scaled to controls: 0 for no effect and ±100 for the full control effect.

SMILES	TrxR1 inh	mIDH1 inhibitor	LDHA block	GLS inhibitor	PKM2 act	TrxR1 substrate
O=C(NCCNc1nccc(C(F)(F)F)n1)c1cccc(C(F)(F)F)c1	-3.4%[57.1 µM]	5.7%	-1.7	-3.3%	-0.8%	-13.2%
COc1ccc2c([N+](=O)[O-])c(Cl)[nH]c2c1	14.1µM*	23.3%	17.4	1.9%	-1.2%	-0.9%
NC1=NC(=O)/C(=C\c2ccco2)S1	39.8µM*	5.2%	21.2	186.1%	14.5%	-3.9%
O=C(O)C(c1ccccc1)N1C(=O)/C(=C\c2ccc(-c3ccccc3Cl)o2)SC1=S (stereo not given)	1.8%[57.1 µM]	-20.1%	-30.2*	-3.8%	.	-8.9%
CCC(=O)N1CCN(c2nc(CC)nc3sc4c(c23)CCCC4)CC1	-7.0%[57.1 µM]	-12.8%	-7.8	-2.2%	1.8%[11.5 µM]	-8.7%[57.1 µM]
COc1cc(N2C(=O)C=CC2=O)ccc1N1C(=O)C=CC1=O	0.501µM*	2.3%	-6.7	63.3%	.	0.7%[11.4 µM]
CCc1nnc(NC(=O)c2nc(S(=O)(=O)Cc3ccc(C)cc3)ncc2Cl)s1	44.7µM*	-0.6%	-2.5	10.2%	.	0.6%
c1ccc(NCc2cccs2)cc1	.	.	6.5	.	.	.
O=C(/C=C/c1c[nH]c2ccccc12)C(F)(F)F	.	.	-17.4	.	.	.
Cc1nc2scc(-c3ccco3)c2c(=O)n1/N=C/N(C)C	31.6µM*	2.2%	5.5	-8.5%	26.1%	11.0%
COc1ccc(C(=O)CCN2CCCCCC2)cc1	0.794µM*	2.2%	5.7	10.9%	2.4%	6.5%
Cc1ccc(S(=O)(=O)Nc2nc(CN3CCOCC3)nc3sc(C(=O)O)c(C)c23)cc1	.	4.5%	-0.7	17.8µM*	.	.
COc1ccc2nc(Nc3sc4c(c3C(N)=O)CCCC4)sc2c1	14.1µM*	-0.4%	-0.9	-31.0%	-10.3%	-8.3%
O=C(O)c1cccc(CSc2ccc(Cl)cc2Cl)c1	.	.	-0.4	.	.	.
Cc1ccc(-c2cc(C(=O)O)c3ccc(Br)cc3n2)o1	.	.	13.5	.	.	.
CC(C)CCCNC(=O)NC(C)c1ccc(C#N)cc1 (stereo not given)	.	.	2.9	.	.	.
Cc1ccc(N2C(=O)[C@@H]3C(c4cccnc4)=NO[C@@H]3C2=O)cc1	44.7µM*	1.5%	-7.1	0.4%	2.6%	4.5%
COc1cc(C2(c3ccc(O)c(OC)c3)C(=O)N(C)c3ccc(Br)cc32)ccc1O	17.2%	-12.6%	0.2	-0.9%	.	-1.0%
Cc1ccc(N(C)C(=O)c2ccc3c(Cl)c4c(nc3c2)CCC4)cc1C	8.1%[57.1 µM]	-9.7%	4.8	-0.4%	-0.7%	-8.1%[57.1 µM]
COc1ccc(N(C(=O)Cc2cccs2)C(C(=O)NC2CCCCC2)c2cccn2C)cc1OC (stereo not given)	-0.5%	-5.4%	-6.5	1.5%	0.0%	-9.5%[57.1 µM]
CCOc1ccccc1Nc1nc(-c2cc3cc(Cl)ccc3oc2=O)cs1	.	.	0.0	.	.	.
Fc1ccc(-c2cn3c4ccccc4n(CCN4CCOCC4)c3n2)cc1	.	.	14.3	.	.	.
Cc1ccc(NC(=O)[C@@H](c2ccccc2)N2Cc3ccccc3C2=O)cc1	22.6%	-0.8%	-1.3	0.6%	.	2.4%
CCc1nnc2sc(-c3ccc(NC(=O)C(C)(C)C)cc3)nn12	.	.	7.7	.	.	.
O=C(/C=C/c1cccc([N+](=O)[O-])c1)c1ccc([N+](=O)[O-])o1	1.12µM*	?	14.6	1.6%	.	-4.7%
SMILES	TrxR1 inh	mIDH1 inhibitor	LDHA block	GLS inhibitor	PKM2 act	TrxR1 substrate
CCn1c(SCC(=O)N/N=C/C=C/c2ccco2)nnc1-c1ccccc1	35.5µM*	5.3%	10.5	2.0%	17.1%	-7.1%
N#Cc1ccc2[nH]ccc2c1	.	.	-0.4	.	.	.
COc1ccccc1N1C(=O)CC(Sc2n[nH]c(-c3cccc(C)c3)n2)C1=O (stereo not given)	1.58µM*	7.6%	-1.8	-5.2%	-10.3%	0.9%
O=C1C(Nc2ccccc2)=CC(c2ccccc2)N1c1ccccc1 (stereo not given)	.	.	0.6	.	.	.
Cc1nn(S(=O)(=O)c2cccs2)c(C)c1Sc1ccccc1	.	.	.	.	15.8µM*	.
COc1ccc(NC(=O)c2c(NC(=O)CCC(=O)O)sc3c2CCC(C(C)(C)C)C3)cc1 (stereo not given)	.	.	-30.2*	.	.	.
CC1CCC2(CCc3cc4c5c(c(=O)oc4cc3O2)CCCC5)CC1 (stereo not given)	.	.	6.1	.	.	.
CCS(=O)(=O)N1CCN(S(=O)(=O)c2ccc3c(c2)OCCO3)CC1	2.4%	-8.5%	-12.9	14.8%	3.55µM*	-7.9%
CC(=O)OCCN(C)c1cc(SC(C)C)c2nonc2c1[N+](=O)[O-]	3.16µM*	2.4%	1.0	2.8%	.	8.9%[57.1 µM]
c1ccc(CCc2nn3c(Cn4cnc5ccccc54)nnc3s2)cc1	-7.1%	5.0%	0.2	?	?	9.2%
COc1ccc(N=C2S/C(=C\c3ccc(OCC(=O)O)cc3)C(=O)N2CCc2c[nH]c3ccccc23)cc1	-10.3%	3.8%	2.0	10µM*	2.82µM*	-4.8%
O=C(O)CCCN1C(=O)/C(=C\c2ccco2)SC1=S	22.4µM*	-7.8%	4.1	?	-21.1%	6.8%[57.1 µM]
N#Cc1cc(Oc2cccc3cccnc23)c(-n2nnc3ccccc32)cc1C#N	70.8µM*	7.0%	27.1	1.9%	?	-2.7%
Nc1nc(Cl)ccc1[N+](=O)[O-]	.	.	1.6	.	.	.
COc1cccc(NC(=O)CN(CCc2ccccc2)S(=O)(=O)c2ccc(Cl)cc2)c1	11.1%	24.2%	-59.0*	-0.7%	.	3.6%
CCc1ccc(-c2cc3c(=O)[nH]nc(SCC(=O)NC4CCCCC4)n3n2)cc1	.	.	-6.5	.	.	.
Cc1nn(S(=O)(=O)c2cccs2)c(C)c1Sc1ccc([N+](=O)[O-])cc1	-10.8%	8.3%	-6.4	6.2%	2.8%	-10.8%
O=C(CSc1nnc(C2CC2)n1C1CC1)c1c[nH]c(C(=O)N2CCCC2)c1	.	.	-32.0*	.	.	.
CCOC(=O)c1c(NC(=O)CN2CCOCC2)sc2c1CCCC2=O	20.3%[57.1 µM]	-5.4%	0.4	-4.7%	1.4%	2.9%[57.1 µM]
Oc1ccc(NCc2cccs2)cc1	-0.5%[57.1 µM]	9.3%	26.3	11.2µM*	-9.8%[11.5 µM]	3.0%
Clc1ccccc1-c1nn2c(Cn3cnc4ccccc43)nnc2s1	1.4%	1.4%	-3.5	13.8%	3.98µM*	9.2%
O=C(CSc1ccccc1)c1c[nH]c2ccccc12	.	.	8.6	.	.	.
